Compound activity deposited in PubChem by National Center for Advancing Translational Sciences (NCATS).
An excerpt weighted towards active compounds, which were near 14% of everything screened.
Pf growth 96h = P. falciparum growth inhibition at 96 hours; P. falciparum luciferase reporter growth, 96 h; Potency, µM (top dose mostly 28.7 µM), hits mostly inhibitors; 6.9% of 320,000 active; AID 504834
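Erythrocytes infected with luciferase-expressing P. falciparum were dispensed at 2% hematocrit and 0.05% parasitemia (final), then incubated with compounds 96 hours at 37 C in 5% CO2. Luminescence after detection reagent addition reported growth.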
MARV entry inh = inhibitors of Marburg virus binding or cell entry. Marburg virus pseudotyped entry inhibition, cell reporter. AID 540276. 1.8% of 300,000 active. Potency, µM (series often up to 37.8 µM), actives largely listed as inhibitors; calls by dose curve; tested in HEK293 cells
HCV inh = inhibitors of hepatitis C virus infection; Huh7.5.1 HCVcc-Cre infection, luciferase reporter, 44 h; Potency, µM (series often up to 41.8 µM), usual class: inhibitors; 3.4% of 340,000 active
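Seed cells (1,000/well) for 4 h; treat with compound and infect with HCVcc-Cre, moi about 0.5. Incubate 44 h, then detect luciferase activity.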
Pf growth 48h = P. falciparum growth inhibition at 48 hours (one generation) | Potency, µM (highest dose often 28.7 µM), most hits filed as inhibitors | P. falciparum luciferase growth in erythrocytes, 48 h | 5.9% of 310,000 active | AID 504832
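In quantitative HTS format, infected erythrocytes bearing luciferase-reporter parasites were treated for a single generation at 37 C. Luminescence after adding detection reagent served as the growth measure.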
HCMV inh = human cytomegalovirus inhibition. 4.5% of 410,000 active. HFF cells, HCMV-luciferase reporter, 72 h; active compounds read low. activity change, negative = inhibition, % at 57.5 µM; in the data active = activity change below about -60%; inconclusive = no clear call, values can overlap the other calls; inactive = above about -39%
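Two-dose cell screen: HFF monolayers treated with compounds and infected with luciferase-expressing HCMV at 1 PFU/cell, 72 h at 37C, then lysed for luciferase measurement.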
LASV entry inh = Lassa virus entry inhibition. Lassa virus pseudotype entry inhibition, cell reporter. Potency, µM (titrated, usually from 37.9 µM), most hits filed as inhibitors. 1.2% of 300,000 active. AID 540256; calls by dose curve; tested in HEK293 cells; note: nearly all actives have a fitted effect of over 50% in size
A number is an active result. Unless noted, calls come from the whole dose curve; as a rule, active = well fitted inhibition curve with a large enough effect; inconclusive = small, poorly fitted or top-dose-only effect, or another doubt; inactive = no such curve, though single readings can be large or run the other way.

What do the screens show for `Cc1ccccc1N/C(SCc1cccc(Br)c1)=C(/C#N)C(N)=O`?
Pf growth 96h: inconclusive; MARV entry inh: inactive; HCV inh: inactive; Pf growth 48h: inactive; HCMV inh: -68.5; LASV entry inh: inactive

How did Cc1ccc(S(=O)(=O)N2[C@@H](c3ccc(F)cc3)C(C(=O)O)=CC[C@H]2c2ccc3c(c2)OCO3)cc1 do in these assays?
Pf growth 96h: 12µM; HCV inh: inactive; Pf growth 48h: inconclusive; HCMV inh: inactive

Results for COc1ccc(NC(=O)Cn2nnc(-c3ccccc3NS(=O)(=O)c3ccccc3)n2)cc1 ?
Pf growth 96h: inactive; MARV entry inh: 8.91µM; HCV inh: inactive; Pf growth 48h: inactive; LASV entry inh: inconclusive

How did CSc1nnc2n(C)c3c(c(=O)n12)C1(CCCC1)Cc1ccccc1-3 do in these assays?
Pf growth 96h: 10µM; MARV entry inh: inconclusive; HCV inh: inconclusive; Pf growth 48h: inconclusive; HCMV inh: inactive; LASV entry inh: inactive

What do the screens show for `CCOC(=O)C1=C(C)N(CC(C)C)C(=O)/C1=C\c1cccs1`?
Pf growth 96h: inconclusive; MARV entry inh: inactive; HCV inh: inconclusive; Pf growth 48h: inactive; HCMV inh: inactive; LASV entry inh: inactive

What do the screens show for `CCc1ccc(NCc2cc3ccc(OC)cc3n(CC(=O)Nc3cccc(Cl)c3C)c2=O)cc1`?
HCMV inh: inactive; LASV entry inh: inactive

Results for CC(=O)c1ccc(NC(=O)CSc2nc(N3CCOCC3)nc(N3CCOCC3)n2)cc1 ?
Pf growth 96h: inactive; MARV entry inh: inactive; HCV inh: inactive; Pf growth 48h: inconclusive; HCMV inh: inactive; LASV entry inh: inactive

What do the screens show for `Cc1ccc(-c2ncccc2OC(=O)C23CC4CC(CC(C4)C2)C3)cc1`?
Pf growth 96h: 9.3µM; MARV entry inh: inactive; HCV inh: inactive; Pf growth 48h: inconclusive; HCMV inh: inactive; LASV entry inh: inactive

Results for CC1=C(C#N)C(c2cn(-c3ccccc3)nc2-c2cccs2)C(C#N)=C(C)N1 ?
Pf growth 96h: inactive; MARV entry inh: inconclusive; HCV inh: inactive; Pf growth 48h: 1.65µM; HCMV inh: inactive; LASV entry inh: inactive

Results for CN(Cc1ccc2ccccc2c1)C(=O)c1ccc(C(F)(F)F)cc1 ?
Pf growth 96h: inactive; MARV entry inh: inactive; HCV inh: inactive; Pf growth 48h: inactive; HCMV inh: -62.5; LASV entry inh: inactive

How did CN(C)CCn1nnnc1SCC1=C(C(=O)O)N2C(=O)[C@@H](NC(=O)Cc3csc(N)n3)[C@@H]2SC1 do in these assays?
Pf growth 96h: 6.4µM; Pf growth 48h: inconclusive

How did Cn1c(=O)c2c(n3cnnc13)-c1ccccc1CC21CCCC1 do in these assays?
Pf growth 96h: inconclusive; MARV entry inh: inconclusive; HCV inh: inconclusive; Pf growth 48h: inconclusive; HCMV inh: inconclusive; LASV entry inh: inactive

What do the screens show for `CCN(C(=O)c1cnc(N2CCN(c3ncccn3)CC2)c2ccccc12)c1cccc(Cl)c1`?
Pf growth 96h: inactive; MARV entry inh: inconclusive; HCV inh: inconclusive; Pf growth 48h: inconclusive; HCMV inh: -85; LASV entry inh: inconclusive

How did Cc1ccc(C)c(Cn2c3ccccc3c3cnn(CC(=O)NC4CCCCCC4)c(=O)c32)c1 do in these assays?
MARV entry inh: inactive; HCMV inh: inactive; LASV entry inh: inactive

What do the screens show for `CN1CCC(N(C)C(=S)Nc2ccc(F)cc2)CC1`?
Pf growth 96h: inactive; HCV inh: inactive; Pf growth 48h: inactive; HCMV inh: inactive

Results for Cc1cc(NC(=O)NN2CCOCC2)nn1-c1c(Cl)cc(Cl)cc1Cl ?
Pf growth 96h: inconclusive; HCV inh: inactive; Pf growth 48h: inconclusive; HCMV inh: inactive

How did CC(=O)Nc1ccc(C(=O)OCC(=O)N(c2ccccc2)C2CCS(=O)(=O)C2)cc1 (stereo not drawn) do in these assays?
Pf growth 96h: inactive; HCV inh: inactive; Pf growth 48h: inactive; HCMV inh: inactive

How did COc1ccc(C(=O)N/N=C/c2ccc(OC)c(CN3CCc4cc(OC)c(OC)cc4C3C)c2)cc1 (stereo not drawn) do in these assays?
Pf growth 96h: inactive; MARV entry inh: inconclusive; HCV inh: inconclusive; Pf growth 48h: 9.28µM; HCMV inh: inactive; LASV entry inh: inactive

Results for COc1ccc(NC(=S)Nc2ccc(C)c(S(=O)(=O)N3CCCCC3)c2)cc1 ?
Pf growth 96h: inactive; MARV entry inh: 15µM; HCV inh: inconclusive; Pf growth 48h: inactive; LASV entry inh: inactive

How did COC(=O)[C@@H](NC(=O)NC1CCCCC1C)C(C)C (stereo partly drawn) do in these assays?
Pf growth 96h: inconclusive; MARV entry inh: inactive; HCV inh: inactive; Pf growth 48h: inactive; HCMV inh: inactive; LASV entry inh: inactive

What do the screens show for `COc1ccc(OC)c(Nc2nc(-c3ccc(C)cc3)nc3ccccc23)c1`?
HCMV inh: inactive; LASV entry inh: inactive

How did CCN1CCN(CCNC(=O)c2ccc3c(c2)N(Cc2ccc(F)cc2)C(=O)c2ccccc2S3=O)CC1 (stereo not drawn) do in these assays?
Pf growth 96h: inactive; MARV entry inh: inconclusive; HCV inh: inconclusive; Pf growth 48h: 10µM; HCMV inh: inactive; LASV entry inh: inactive

How did Cc1ccc([C@@H]2CC=C(C(=O)O)[C@H](c3ccccc3F)N2S(=O)(=O)c2ccc(C)cc2)cc1 do in these assays?
Pf growth 96h: inconclusive; HCV inh: inactive; Pf growth 48h: inactive; HCMV inh: inactive

What do the screens show for `COc1ccccc1C(O)(C(=O)NNc1cccc(C)c1)c1ccccc1OC`?
Pf growth 96h: 2.6µM; MARV entry inh: inactive; HCV inh: inactive; Pf growth 48h: inactive; HCMV inh: inactive; LASV entry inh: inactive

What do the screens show for `O=C(Cc1ccc(S(=O)(=O)N2CCOCC2)s1)Nc1nc2c(s1)CCCC2`?
Pf growth 96h: 9.3µM; MARV entry inh: inactive; HCV inh: inconclusive; Pf growth 48h: inconclusive; HCMV inh: inactive; LASV entry inh: inactive

What do the screens show for `CCOc1ccc(CCNC(=O)COC(=O)/C=C/c2ccccc2)cc1OCC`?
Pf growth 96h: inactive; MARV entry inh: inactive; HCV inh: inactive; Pf growth 48h: inconclusive; HCMV inh: -87; LASV entry inh: inactive

Results for CCN1C(=O)/C(=C\c2ccco2)C(C(=O)OC)=C1C ?
Pf growth 96h: inactive; MARV entry inh: inactive; HCV inh: 13µM; Pf growth 48h: inconclusive; HCMV inh: inactive; LASV entry inh: inactive

How did CC(=O)/C(=C/N(C)C)C(=O)Nc1ccc(Cl)cc1Cl do in these assays?
Pf growth 96h: inactive; MARV entry inh: inactive; HCV inh: inactive; Pf growth 48h: inactive; HCMV inh: inconclusive; LASV entry inh: inactive

What do the screens show for `Cc1cccc(C=NNc2cc(C)c3cccc(C)c3n2)n1`?
HCMV inh: inactive

What do the screens show for `Cc1cc(Nc2cccc(C(F)(F)F)c2)n2nc(C)nc2n1`?
Pf growth 96h: inactive; MARV entry inh: inconclusive; HCV inh: inactive; Pf growth 48h: inconclusive; HCMV inh: inactive; LASV entry inh: inactive

How did CCOc1ccc2c(ccc(/C=C/c3cc(C)c4cccnc4c3O)[n+]2C)c1 do in these assays?
MARV entry inh: 16µM; HCV inh: inconclusive; LASV entry inh: inconclusive

How did CCc1ccccc1N1CC(c2nc3ccccc3n2CCCOc2ccc(Cl)cc2)CC1=O (stereo not drawn) do in these assays?
MARV entry inh: inconclusive; HCMV inh: inactive; LASV entry inh: inconclusive
